Reference: the supplement of paper PMC8728848
The entries come from a sample that favours the strongest signals as a whole.

Legend:
Experiment in all cases: glycan array binding signal (z-score within array); higher = stronger binding
Settings in all cases: glycan notation: IUPAC condensed, linker removed
[1] = target: Fuc(a1-2)Gal(b1-4)Fuc(a1-3)]GlcNAc(b1-2)Man(a1-3)[Fuc(a1-2)Gal(b1-4)[Fuc(a1-3)]GlcNAc(b1-2)Man(a1-6)]Man(b1-4)GlcNAc(b1-4)GlcNAc
Summary of the method: (§1)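 The binding signal is a Z-score computed within each array. Data were drawn from 3228 arrays in the Consortium for Functional Glycomics database, restricted to those with a known protein sequence. Scores were averaged over arrays of the same protein sequence at different concentrations or buffers, and over linkers, and negative values can be taken as non-binding.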

[2] = target: Fuc(a1-2)Gal(b1-4)GlcNAc(b1-3)[Fuc(a1-3)[Gal(b1-4)]GlcNAc(b1-6)]Gal(b1-4)Glc
Summary of the method: as §1

[3] = target: Fuc(a1-2)Gal(b1-4)[Fuc(a1-3)]GlcNAc(b1-3)Gal(b1-4)[Fuc(a1-3)]GlcNAc
Summary of the method: as §1

[4] = target: Fuc(a1-2)[Gal(a1-3)]Gal(b1-3)GlcNAc(b1-6)GalNAc
Summary of the method: as §1

[5] = target: Fuc(a1-2)[Gal(a1-3)]Gal(b1-4)GlcNAc(b1-2)Man(a1-3)[Fuc(a1-2)[Gal(a1-3)]Gal(b1-4)GlcNAc(b1-2)Man(a1-6)]Man(b1-4)GlcNAc(b1-4)[Fuc(a1-6)]GlcNAc
Summary of the method: as §1

[6] = target: Fuc(a1-2)[Gal(a1-3)]Gal(b1-4)GlcNAc(b1-3)GalNAc
Summary of the method: as §1

[7] = target: Fuc(a1-2)[Gal(a1-3)]Gal(b1-4)[Fuc(a1-3)]GlcNAc(b1-3)GalNAc
Summary of the method: as §1

[8] = target: Fuc(a1-3)[Gal(b1-4)]GlcNAc
Summary of the method: as §1

[9] = target: Gal(a1-3)Gal(b1-3)GlcNAc(b1-6)GalNAc
Summary of the method: as §1

[10] = target: Gal(a1-3)[Gal(a1-4)]Gal(b1-4)GlcNAc
Summary of the method: as §1

[11] = target: Gal(a1-4)GlcNAc
Summary of the method: as §1

[12] = target: Gal(a1-6)Glc
Summary of the method: as §1

[13] = target: Gal(b1-3)[Fuc(a1-4)]GlcNAc(b1-3)Gal(b1-3)[Fuc(a1-4)]GlcNAc
Summary of the method: as §1

[14] = target: Gal(b1-4)GlcNAc(b1-2)Man(a1-3)[Gal(b1-4)GlcNAc(b1-2)Man(a1-6)][GlcNAc(b1-4)]Man(b1-4)GlcNAc(b1-4)[Fuc(a1-6)]GlcNAc
Summary of the method: as §1

[15] = target: Gal(b1-4)GlcNAc(b1-2)Man(a1-6)Man(b1-4)GlcNAc(b1-4)GlcNAc
Summary of the method: as §1

[16] = target: Gal(b1-4)GlcNAc(b1-3)Gal(b1-3)GlcNAc
Summary of the method: as §1

[17] = target: Gal(b1-4)GlcNAc(b1-6)Gal(b1-4)GlcNAc
Summary of the method: as §1

[18] = target: Gal3S(b1-4)[Fuc(a1-3)]Glc6S
Summary of the method: as §1

[19] = target: Gal3S6S(b1-4)GlcNAc6S
Summary of the method: as §1

[20] = target: Gal6S(b1-4)GlcNAc6S
Summary of the method: as §1

[21] = target: GalNAc(a1-3)GalNAc(b1-3)Gal(a1-4)Gal(b1-4)GlcNAc
Summary of the method: as §1

[22] = target: GalNAc(b1-6)GalNAc
Summary of the method: as §1

[23] = target: GalNAc4S6S(b1-4)GlcNAc
Summary of the method: as §1

[24] = target: GlcNAc(b1-2)Man(a1-3)[GlcNAc(b1-2)Man(a1-6)]Man(b1-4)GlcNAc(b1-4)[Fuc(a1-6)]GlcNAc
Summary of the method: as §1

[25] = target: GlcNAc(b1-3)Gal(b1-4)GlcNAc(b1-3)Gal(b1-4)GlcNAc(b1-2)[GlcNAc(b1-3)Gal(b1-4)GlcNAc(b1-3)Gal(b1-4)GlcNAc(b1-6)]Man(a1-6)[GlcNAc(b1-3)Gal(b1-4)GlcNAc(b1-3)Gal(b1-4)GlcNAc(b1-2)Man(a1-3)]Man(b1-4)GlcNAc(b1-4)[Fuc(a1-6)]GlcNAc
Summary of the method: as §1

[26] = target: GlcNAc(b1-3)Gal(b1-4)GlcNAc(b1-3)[GlcNAc(b1-3)Gal(b1-4)GlcNAc(b1-3)]GalNAc
Summary of the method: as §1

[27] = target: GlcNAc(b1-4)[GlcNAc(b1-6)]GalNAc
Summary of the method: as §1

[28] = target: Man(a1-2)Man(a1-3)[Man(a1-6)]Man(a1-6)[Man(a1-2)Man(a1-3)]Man(b1-4)GlcNAc(b1-4)GlcNAc
Summary of the method: as §1

[29] = target: Man(a1-3)[Man(a1-6)]Man(b1-4)GlcNAc(b1-4)[Fuc(a1-6)]GlcNAc
Summary of the method: as §1

[30] = target: Neu5Ac(a2-3)Gal(b1-3)GalNAc(b1-4)Gal(b1-4)Glc
Summary of the method: as §1

B1: Endo180d1-D4 (Homo sapiens), Q9UBG0 (protein)
chain: MGPGRPAPAPWPRHLLRCVLLLGCLHLGRPGAPGDAALPEPNVFLIFSHGLQGCLEAQGGQVRVTPACNTSLPAQRWKWVSRNRLFNLGTMQCLGTGWPGTNTTASLGMYECDREALNLRWHCRTLGDQLSLLLGARTSNISKPGTLERGDQTRSGQWRIYGSEEDLCALPYHEVYTIQGNSHGKPCTIPFKYDNQWFHGCTSTGREDGHLWCATTQDYGKDERWGFCPIKSNDCETFWDKDQLTDSCYQFNFQSTLSWREAWASCEQQGADLLSITEIHEQTYINGLLTGYSSTLWIGLNDLDTSGGWQWSDNSPLKYLNWESDQPDNPSEENCGVIRTESSGGWQNRDCSIALPYVCKKKPNATAEPTPPDRWANVKVECEPSWQPFQGHCYRLQAEKRSWQESKKACLRGGGDLVSIHSMAELEFITKQIKQEVEELWIGLNDLKLQMNFEWSDGSLVSFTHWHPFEPNNFRDSLEDCVTIWGPEGRWNDSPCNQSLPSICKKAGQLSQGAAEEDHGCRKGWTWHSPSCYWLGEDQVTYSEARRLCTDHGSQLVTITNRFEQAFVSSLIYNWEGEYFWTALQDLNSTGSFFWLSGDEVMYTHWNRDQPGYSRGGCVALATGSAMGLWEVKNCTSFRARYICRQSLGTPVTPELPGPDPTPSLTGSCPQGWASDTKLRYCYKVFSSERLQDKKSWVQAQGACQELGAQLLSLASYEEEHFVANMLNKIFGESEPEIHEQHWFWIGLNRRDPRGGQSWRWSDGVGFSYHNFDRSRHDDDDIRGCAVLDLASLQWVAMQCDTQLDWICKIPRGTDVREPDDSPQGRREWLRFQEAEYKFFEHHSTWAQAQRICTWFQAELTSVHSQAELDFLSHNLQKFSRAQEQHWWIGLHTSESDGRFRWTDGSIINFISWAPGKPRPVGKDKKCVYMTASREDWGDQRCLTALPYICKRSNVTKETQPPDLPTTALGGCPSDWIQFLNKCFQVQGQEPQSRVKWSEAQFSCEQQEAQLVTITNPLEQAFITASLPNVTFDLWIGLHASQRDFQWVEQEPLMYANWAPGEPSGPSPAPSGNKPTSCAVVLHSPSAHFTGRWDDRSCTEETHGFICQKGTDPSLSPSPAALPPAPGTELSYLNGTFRLLQKPLRWHDALLLCESHNASLAYVPDPYTQAFLTQAARGLRTPLWIGLAGEEGSRRYSWVSEEPLNYVGWQDGEPQQPGGCTYVDVDGAWRTTSCDTKLQGAVCGVSSGPPPPRRISYHGSCPQGLADSAWIPFREHCYSFHMELLLGHKEARQRCQRAGGAVLSILDEMENVFVWEHLQSYEGQSRGAWLGMNFNPKGGTLVWQDNTAVNYSNWGPPGLGPSMLSHNSCYWIQSNSGLWRPGACTNITMGVVCKLPRAEQSSFSPSALPENPAALVVVLMAVLLLLALLTAALILYRRRQSIERGAFEGARYSRSSSSPTEATEKNILVSDMEMNEQQE
glycan array binding signal (z-score) [1]: 4.92
glycan array binding signal (z-score) [2]: 2.16
glycan array binding signal (z-score) [3]: 1.23
glycan array binding signal (z-score) [4]: 0.628
glycan array binding signal (z-score) [5]: -0.162
glycan array binding signal (z-score) [6]: 0.423
glycan array binding signal (z-score) [7]: 4.86
glycan array binding signal (z-score) [8]: -0.373
glycan array binding signal (z-score) [9]: 0.29
glycan array binding signal (z-score) [10]: 0.096
glycan array binding signal (z-score) [11]: -0.552
glycan array binding signal (z-score) [12]: 0.11
glycan array binding signal (z-score) [13]: 3.87
glycan array binding signal (z-score) [14]: -1.03
glycan array binding signal (z-score) [15]: 0.463
glycan array binding signal (z-score) [16]: 0.375
glycan array binding signal (z-score) [17]: -1.39
glycan array binding signal (z-score) [18]: 0.973
glycan array binding signal (z-score) [19]: 4.83
glycan array binding signal (z-score) [20]: 2.48
glycan array binding signal (z-score) [21]: -0.306
glycan array binding signal (z-score) [22]: -0.31
glycan array binding signal (z-score) [23]: 3.2
glycan array binding signal (z-score) [24]: 5.6
glycan array binding signal (z-score) [25]: 4.5
glycan array binding signal (z-score) [26]: -0.76
glycan array binding signal (z-score) [27]: -1.12
glycan array binding signal (z-score) [28]: -0.036
glycan array binding signal (z-score) [29]: 0.638
glycan array binding signal (z-score) [30]: -3.76
